The values below come from PubChem BioAssay (NCI).

“And” between values parts separate entries of the source, which are not always exact repeats. Equal entries are not always repeated. This is part of a sample that, as a whole, favours compounds with a hit. Of some 83,000 tested, about 20% had one in any assay.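 96-well plates, one dose, 48 hours. Percent growth reported; active if below 10.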 The source made the active and inactive calls.

In this assay the test system is MDA-MB-468 breast. Briefly: NCI-60 one-dose screen, 48 h (100 = growth as untreated, 0 = no growth, -100 = all killed). Conditions: 10 µM unless noted.
Take `COC(=O)[C@]12CC[C@@H](C(/C=C/c3cccnc3)=N/O)[C@@H]1[C@H]1CC[C@@H]3[C@@]4(C)CC(=C/c5cccnc5)/C(=N/O)C(C)(C)[C@@H]4CC[C@@]3(C)[C@]1(C)CC2`: the growth was 13.1% (inactive).

Turning to `O=C(Nc1c(Cl)cc(Cl)cc1Cl)ON=C1CCCCC1`, the growth was 96.7% (inactive).

Regarding `Cc1ccc(NC(=O)CSc2nc3ccccc3c(=O)n2CCc2ccccc2)c(C(=O)O)c1`, the growth is 110% (inactive).

As to `O=C(Cn1c(=O)sc2ccccc21)NNS(=O)(=O)c1ccccc1[N+](=O)[O-]`, the growth is 107% (inactive).

Regarding `COc1cc(-c2nc(-c3nnc(-c4ccccc4Cl)o3)c3ccccn23)cc(OC)c1OC`, the growth is 88.5% (inactive).

As for `COc1cnc2c(c1)C(=O)c1c-2n(CCCN2CCOCC2)c(=O)c2cc(F)ccc12`, the growth was -50.1% (active).

For the compound `COc1ccc(-c2cc(/C=C3\C(=O)Nc4ccc(Cl)cc43)[nH]n2)cc1`, the growth was 41.7% (inactive).

On to `CC1(C(=O)O)CCC(N)(C(=O)O)C1(C)C` (stereo not given), for which the growth was 115% (inactive).

On to `O=C(N/N=C/c1ccc(Cl)cc1)c1ccc(Cc2n[nH]c(=O)c3cccnc23)cc1`, for which the growth was 89.8% (inactive).

As to `N#Cc1nnn(-c2ccc(S(N)(=O)=O)cc2)c1NC(=O)CCl`, the growth was 98.7% (inactive).

For the compound `CC(=O)c1ccc2c(c1)N(CCCN1CCN(CCO)CC1)c1ccccc1S2`, the growth is 92.3% (inactive) and -79% (active).

In the case of `Nc1cc2c(cc1C(=O)c1cccc(F)c1)OCCO2`, the growth is 93.8% (inactive).

In the case of `CCCCCc1ccc(S(=O)(=O)Nc2cc(-c3csc(NC(=O)CN4CCN(C)CC4)n3)ccc2N2CCN(C)CC2)cc1`, the growth is 51.7% (inactive).

For the compound `CCOc1ccc(/C=N/Nc2cc(C)nc3ccc(Br)cc23)cc1`, the growth is 65.2% (inactive).

Take `NCCCNc1nc2ccccc2c2c(=O)c3cc(F)cc(Cl)c3sc12`: the growth was 73.4% (inactive).

With `COc1cc2nc(Cl)nc(Nc3cccc(C4=Nc5c(N)nc(N)nc5NC(c5ccc(F)cc5)C4)c3)c2cc1OC` (stereo not given), the growth was 45.8% (inactive).

For the compound `C=C(C)[C@@H]1CC[C@]2(C(=O)O)CC[C@]3(C)[C@H](CC[C@@H]4[C@@]5(C)C[C@@H](CC#Cc6ccccc6)C(=O)C(C)(C)[C@@H]5CC[C@]43C)[C@@H]12`, the growth was 19.8% (inactive).

In the case of `NC(N)=Nc1ccc(S(=O)(=O)O)cc1`, the growth is 114% (inactive).

Turning to `COc1cc(-c2ccc(NC(=O)CC(C)=O)c(OC)c2)ccc1NC(=O)CC(C)=O`, the growth is 109% (inactive).

On to `CCCCCCCCCCCC(=O)NCCC[N+](C)(C)CC(=O)[O-]`, for which the growth is 86.9% (inactive).

`COc1ccc(S(=O)(=O)N2CCN(C)CC2)cc1NC(=O)c1[nH]c(C)c2c1CCCCC2=O`: the growth was 39.8% (inactive).

In the case of `N#Cc1nc(-c2ccc(Cl)cc2)oc1N1CCC(S(=O)(=O)N2CCOCC2)CC1`, the growth is 97.5% (inactive).

`Cc1ccccc1NC(=O)c1sc2nc(C)c(C(C)O)cc2c1N` (stereo not given): the growth is 39.5% (inactive).

Consider `CC(C)=CCCC(C)c1ccc(C)c2c1OCN(CCCCCO)C2` (stereo not given), for which the growth is 90% (inactive).

For `O=c1ccccc(-c2ccc(Br)cc2)c1O`, the growth was 12.3% (inactive).

With `COc1cc(-c2nccc3[nH]c(-c4cccc5[nH]ccc45)nc23)cc(OC)c1OC`, the growth is -26.1% (active).

Take `CCN(CC)CCCC(C)Nc1cnc(C(=O)Nc2cc(F)cc3cccnc23)cn1` (stereo not given): the growth is 6.24% (active) and -66.3% (active).

On to `COc1cc(/C=C2\C(=O)Nc3ccccc32)ccc1OCc1ccc(F)cc1`, for which the growth was 102% (inactive).

For `CC[C@@]1(C(N)=O)CC2C=CC1C2` (stereo not given in full), the growth was 103% (inactive).

As for `COc1cc2c(=O)n(CCCn3ccnc3)c3c4cc5c(cc4ccc3c2cc1OC)OCO5`, the growth was -37.3% (active).

With `COc1cc(-c2nc3ccccc3[nH]2)ccc1OCc1nnc(-c2ccc(CC(C)C)cc2)o1`, the growth is 94.1% (inactive).

`CCCCNCC(O)c1cc(-c2ccc(C(F)(F)F)cc2)nc(-c2ccc(C(F)(F)F)cc2)c1` (stereo not given): the growth was -87.9% (active).

Consider `O=C(Cn1ccnc1)Nc1ccc(-c2nc3ccccc3s2)cc1`, for which the growth was 0.748% (active).

For `COc1ccc2[nH]c(C(=O)N3CCN(C(=O)OCc4ccc5c(Br)cc(Br)c(O)c5n4)CC3)cc2c1`, the growth was -80.5% (active).

On to `CC(C)C[C@H](C(=O)N[C@H](C(N)=O)C(C)C)N1CC=CCN(OCc2ccccc2)S1(=O)=O`, for which the growth is 105% [2.5 µM] (inactive).

Consider `NC1=NN(c2ccccc2)C(=O)/C1=C/c1ccc(Cl)cc1`, for which the growth was 114% (inactive).

Consider `C=CCn1c(SCC(=O)Nc2ccc(C(=O)/C=C/c3ccc(Cl)cc3)cc2)nnc1-c1ccc(Cl)cc1`, for which the growth is 89% (inactive).

For the compound `c1ccc(NCc2ccc3c(c2)OCO3)cc1`, the growth was 104% (inactive) and 97.7% (inactive).

As to `N#CCNC(=O)c1ccc(-c2ccnc(Nc3ccc(N4CCOCC4)cc3)n2)cc1`, the growth was 9.99% (active).

With `CS(=O)(=O)c1ccc(C(=O)N/N=C/c2ccc3c(c2)OCO3)cc1`, the growth was 109% (inactive).
